# CSC inhib: cancer stem cell inhibition | cancer stem cell-like cells viability, luminescence | inhibition, % at 7.5 µM | hit rate 1.1% among 300,000 | AID 2717; in the data active = inhibition above about 75%; inconclusive = no clear call, values can overlap the other calls; tested in HMLE shEcad cells
# Mdm2-MdmX inh: inhibitors of human Mdm2/MdmX interaction; hit rate 3% among 330,000; AID 485346; O15151+Q00987; inhibition, % at 8 µM; SaOS-2 split-luciferase Mdm2/MdmX complementation, luminescence;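 active = inhibition of at least 50% at 8 µM in the primary screen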
# Target sequence (O15151 whole entry, looked up): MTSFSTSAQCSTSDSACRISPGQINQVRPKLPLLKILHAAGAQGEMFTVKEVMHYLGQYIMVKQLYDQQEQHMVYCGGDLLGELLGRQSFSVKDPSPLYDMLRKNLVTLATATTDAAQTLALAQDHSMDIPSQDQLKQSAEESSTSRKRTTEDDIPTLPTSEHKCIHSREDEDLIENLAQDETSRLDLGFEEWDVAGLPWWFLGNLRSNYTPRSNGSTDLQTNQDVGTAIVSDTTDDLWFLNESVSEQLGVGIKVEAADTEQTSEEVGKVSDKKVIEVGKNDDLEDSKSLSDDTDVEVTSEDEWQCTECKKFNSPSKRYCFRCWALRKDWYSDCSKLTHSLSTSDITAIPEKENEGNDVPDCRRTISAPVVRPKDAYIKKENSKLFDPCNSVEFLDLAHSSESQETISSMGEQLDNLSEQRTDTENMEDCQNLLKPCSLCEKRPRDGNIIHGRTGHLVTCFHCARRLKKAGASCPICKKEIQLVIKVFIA
# Target sequence (Q00987 whole entry, looked up): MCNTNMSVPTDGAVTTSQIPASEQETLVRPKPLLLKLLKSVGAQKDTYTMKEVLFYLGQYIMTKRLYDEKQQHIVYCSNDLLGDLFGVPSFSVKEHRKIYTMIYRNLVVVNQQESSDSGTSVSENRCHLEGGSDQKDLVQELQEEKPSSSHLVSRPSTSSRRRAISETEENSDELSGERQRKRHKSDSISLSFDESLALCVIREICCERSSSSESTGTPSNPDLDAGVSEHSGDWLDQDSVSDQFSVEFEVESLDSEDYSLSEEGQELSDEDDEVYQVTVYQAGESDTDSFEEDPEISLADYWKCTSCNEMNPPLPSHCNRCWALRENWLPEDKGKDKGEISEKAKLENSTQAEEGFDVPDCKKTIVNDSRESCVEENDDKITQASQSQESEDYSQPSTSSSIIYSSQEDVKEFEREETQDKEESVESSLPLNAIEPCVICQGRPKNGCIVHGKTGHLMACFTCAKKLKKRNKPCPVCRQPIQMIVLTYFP
# Beta apoptosis: blocks beta cell apoptosis. INS-1E cytokine-induced death, ATP luminescence, 48 h; percent of positive-control rescue, neutral wells zero. protection from apoptosis, % (no concentration beside the values). hit rate 0.8% among 300,000. AID 435005;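 active = Every replicate reaches about 75%, or at least half do and their mean reaches it too, limit read from the data; inconclusive = At least half of replicates reach the limit but their mean does not; inactive = Under half of replicates reach the limit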;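 also: 0% = cytokine-treated negative control wells and 100% = positive control rescue; higher means more ATP so stronger rescue from cytokine killing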
# Bfl-1 A1 inh: inhibitors of the anti-apoptotic protein A1, read as caspase activation; hit rate 0.066% among 330,000; caspase activation, % (no concentration beside the values); MEF A1-2A-BIM cells, Caspase-Glo 3/7 luminescence, 3 h; percent of clofoctol response, vehicle zero; AID 2462;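 active = over half of replicate activation scores above 10%, or exactly half above 10 with the replicate mean above 10; inconclusive = replicate mean below 10 yet half the replicates above 10; inactive = over half of replicates below 10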
# aSyn UTR inh: 5' untranslated region of α-synuclein, MLPCN primary screen. alpha-synuclein 5'UTR reporter, inhibitor activity. inhibition, % (tested at 7.5 µM). hit rate 0.82% among 300,000. AID 1813; in the data active = inhibition above about 60%; inconclusive = no clear call, values can overlap the other calls;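 also: H4 neuroglioblastoma cells stably carrying SNCA 5'UTR luciferase fusion; 0% = DMSO wells and 100% = positive control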
# Mdm2 MdmX conf: confirmation of human Mdm2/MdmX interaction inhibitors; shares compounds with Mdm2-MdmX inh; Mdm2-MdmX binding, luminescent assay; inhibition, % at 8 µM; hit rate 55% among 10,000; in the data active = inhibition above about 40%
# FLuc counter: counter-screen for Mdm2/MdmX inhibitors: full-length luciferase | shares compounds with Mdm2-MdmX inh | SaOS-2 full-length luciferase counterscreen, luminescence | inhibition, % at 8 µM | hit rate 77% among 6,200 | AID 504607;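 active = mean inhibition at 8 µM reaching about 37%, which flags the compound as non-specific, limit read from the data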;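 also: p53-null SaOS-2 cells with luciferase driven by a doxycycline-inducible promoter; compound on cells about two nights before reading with doxycycline added after day one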
# Starred values were filed as active, the others as inactive; ? = inconclusive; . = no result given. Rows were chosen to be rich in hits. Some 4.1% of all compounds tested hit in one or more screens of this group.
SMILES,CSC inhib,Mdm2-MdmX inh,Beta apoptosis,Bfl-1 A1 inh,aSyn UTR inh,Mdm2 MdmX conf,others
CCCCN(CC)CCNC(=O)c1cc2c(-c3ccccc3F)nn(C)c2s1,-5,32,-4,0,-75,.,
C/C=C/COC(=O)c1[nH]c2c(c1C)C(=O)CC(c1ccc(N(C)C)cc1)C2 (centres undefined),.,21,13,1,-15,.,
CC(=O)Nc1ccc(S(=O)(=O)NC2CC(=O)N(c3ccc(C)cc3)C2)cc1 (centres undefined),-6,49,2,-1,9,.,
COc1ccc(N2CCN(C(=O)c3cc(=O)c4cc(C)ccc4o3)CC2)cc1,-22,1,-1,1,5,.,
CC(OC(=O)c1cc(=O)[nH]c2ccccc12)C(=O)NCc1ccccc1 (centres undefined),1,17,-1,1,10,.,
CCC(=O)c1ccc2c(c1)OCCO2,9,-11,-2,0,-32,.,
Cc1ccc2[nH]cc(CCNC(=O)c3cccs3)c2c1,-4,-13,2,-1,-30,.,
CCC(C)n1c(SCC(=O)NC2CCS(=O)(=O)C2)nc2ccccc2c1=O (centres undefined),-4,-9,1,0,-16,.,
CCOC(=O)N=Nc1c2ccccc2c2nc3no[nH]c3nc12,.,100*,.,.,119*,100*,FLuc counter=1
COc1ccc(-c2nnn(CC(=O)N(Cc3ccc(F)cc3)C(C(=O)NC3CCCC3)c3ccc(F)cc3)n2)cc1 (centres undefined),-5,75*,15,0,-3,19,
O=C(COC(=O)c1ccccc1Cc1ccccc1)NC1CCS(=O)(=O)C1 (centres undefined),-4,-9,.,0,-7,.,
O=C(c1cccs1)N1CCc2c([nH]c3ccccc23)C1c1ccc(Cl)cc1 (centres undefined),6,73*,15,0,38,58*,FLuc counter=97*
C=CCn1c(=N)n(CC(=O)c2cccc([N+](=O)[O-])c2)c2ccccc21,7,20,-7,0,-77,.,
COc1ccc(NCc2n[nH]c(=O)c3ccccc23)cc1,-19,-16,-2,0,-2,.,
O=C(N/N=C/c1ccsc1)c1cc(-c2cccs2)nc2ccccc12,54,23,8,?,-15,.,
Cc1cccc(NC(=O)c2nc[nH]c2C(=O)Nc2ccccc2[N+](=O)[O-])c1,13,51*,9,0,-10,30,
COc1ccc(S(=O)(=O)N2CCC(C(=O)N[C@H](C(=O)NC3CCCC3)C(C)C)CC2)cc1,-11,8,0,0,6,.,
CSc1ccccc1C(=O)N(CC1CCCO1)c1c(N)n(Cc2ccccc2)c(=O)[nH]c1=O (centres undefined),-1,-8,-6,0,2,.,
Cc1cc(Nc2cccc([N+](=O)[O-])c2)c2ccccc2n1,5,-19,25,1,-1,.,
Cn1nc(-c2ccc(OCC(=O)Nc3cccnc3)cc2)c2ccccc2c1=O,6,64*,-2,-1,9,6,
Cc1cc(SCC(=O)N/N=C/c2ccc(O)cc2O)nc2ccccc12,133*,74*,37,-1,?,73*,FLuc counter=32
CC(C)[C@H](NS(=O)(=O)c1cccc(Cl)c1)C(=O)OCC(=O)NC(=O)CN1CCCC1=O,-19,-6,1,-1,.,.,
CCC(=O)N1CCc2cc(S(=O)(=O)N3CCN(c4ccccc4)CC3)ccc21,1,55*,-8,0,-9,-18,
CCN1CCN(c2ccc(S(=O)(=O)N3CCCCC3)cc2NC(=O)/C=C/c2ccc(F)cc2)CC1,-3,53*,2,1,-12,45*,FLuc counter=87*
COc1cccc(/C=C/C(=O)c2ccc(NS(=O)(=O)c3ccc(C)cc3)cc2)c1,81*,71*,4,0,-31,15,
SMILES,CSC inhib,Mdm2-MdmX inh,Beta apoptosis,Bfl-1 A1 inh,aSyn UTR inh,Mdm2 MdmX conf,others
O=C(NCc1ccccc1)c1ccc(CN2CCC(Cc3ccccc3)CC2)cc1,15,54*,-8,1,-5,28,
Cc1ccc(S(=O)(=O)N(C)C[C@@H]2Oc3ccc(NC(=O)CCC(F)(F)F)cc3CC(=O)N([C@@H](C)CO)C[C@@H]2C)cc1,64,59*,0,0,.,57*,FLuc counter=63*
O=C1CC(=O)Nc2cc(S(=O)(=O)N3CCN(c4ccc([N+](=O)[O-])cc4)CC3)ccc2N1,-12,-5,2,0,-15,.,
CCN(CC)S(=O)(=O)c1ccc(NC(=O)c2ccc(OCC3CCCO3)cc2)cc1 (centres undefined),1,-16,11,0,.,.,
CC(=O)c1ccc(NC(=O)C(C)Sc2n[nH]c(-c3cccnc3)n2)cc1 (centres undefined),-9,0,2,0,2,.,
CCN1C(=O)[C@H]2[C@@H](c3ccc(-c4ccc(C(C)=O)cc4)cc3)N3CCC[C@@]3(C(=O)OC)[C@H]2C1=O,6,11,-8,-5,-1,.,
CCOc1ccc(Br)cc1/C(C)=N\NC1=NCCN1,39,70*,28,0,5,55*,FLuc counter=56*
Cc1cc(-c2nnc3n2N=C(c2ccc(-c4ccccc4)cc2)CS3)n[nH]1,7,70*,-5,-1,-18,12,
Cc1ccc(C(C#N)c2ccc3c(C(F)(F)F)cc(C(F)(F)F)nc3n2)cc1 (centres undefined),86*,58*,39,-1,3,-1,
Cc1cccc(C(=O)CC(=O)c2cc(Cl)ccc2O)c1,32,62*,44,-1,64*,58*,FLuc counter=39*
O=C(O/N=C(\c1ccccc1)c1ccccn1)c1cccc2ccccc12,-6,87*,-6,0,-1,29,
Cc1cccc(C(=O)Nc2cc(S(=O)(=O)N3CCOCC3)ccc2N2CCCCC2)c1,.,15,-4,-1,.,.,
O=C(CN1C(=O)/C(=C/c2cccc(Br)c2)SC1=S)NC1=NCCS1,10,27,-3,0,-14,.,
CCC(=O)Nc1ccc(C(=O)Cn2ncc(Cl)c(Cl)c2=O)cc1,?,86*,-29,0,-53,63*,FLuc counter=43*
Cc1occc1-c1nnc(SCC(=O)NC2CCC(C)CC2)o1 (centres undefined),.,9,-3,0,.,.,
Cn1ncc2c(Nc3ccc(O)cc3)nc(Cl)nc21,-5,18,-4,0,42,.,
CCC1CCCCN1C(=O)c1ccc([N+](=O)[O-])o1 (centres undefined),1,7,-3,1,-79,.,

# Assay outcomes from PubChem.
